For 31 compounds, outcome and AC50 results are on record in PubChem BioAssay (EPA / NIEHS).

Calls of active or inactive are those of the source. Rule for the calls: active = hit-call score of the fitted dose curve at least 0.9, where 1 is the maximum; inactive = score below 0.9.

Cellular tumor antigen p53 (Homo sapiens), sequence (P04637 whole entry, looked up): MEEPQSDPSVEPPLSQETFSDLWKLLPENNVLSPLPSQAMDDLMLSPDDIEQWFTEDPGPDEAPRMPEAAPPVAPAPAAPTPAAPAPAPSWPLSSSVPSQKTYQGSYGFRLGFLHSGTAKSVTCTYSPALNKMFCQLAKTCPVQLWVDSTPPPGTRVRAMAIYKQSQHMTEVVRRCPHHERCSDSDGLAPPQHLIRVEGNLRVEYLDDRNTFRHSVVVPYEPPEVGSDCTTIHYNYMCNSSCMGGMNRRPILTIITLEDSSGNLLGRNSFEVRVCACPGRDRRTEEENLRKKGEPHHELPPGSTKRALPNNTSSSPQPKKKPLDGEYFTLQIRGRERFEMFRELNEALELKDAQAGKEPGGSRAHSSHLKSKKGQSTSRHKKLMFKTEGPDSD

Read-out in this assay: Cellular tumor antigen p53 (Homo sapiens) (UniProt P04637)
The assay is described as follows: LTEA_HepaRG_TP53: Life Technologies and Expression Analysis (LTEA) Assay for Tumor Protein P53 (TP53) using HepaRG (AID 2283537). The conditions noted are these: mRNA level, 48 h; actives raise or lower the signal. Here is the method:
LTEA_HepaRG is a cell based, multiplexed-readout assay that uses HepaRG, a human liver cell line, with measurements taken at 48 hours after chemical dosing on a 96-well plate.LTEA_HepaRG_TP53 is one of 102 assay component(s) measured in the LTEA HepaRG cell culture assay. It is a marker of Oxidative Stress.Data from the assay component LTEA_HepaRG_TP53 was analyzed into 1 endpoint. This assay endpoint, LTEA_HepaRG_TP53, was analyzed with bidirectional fitting relative to DMSO as the negative control and baseline of activity. Using a type of inducible reporter, measures of mRNA induction for gain or loss-of-signal activity can be used to understand regulation of transcription factor activity. To generalize the intended target to other relatable targets, this assay endpoint is annotated to the dna binding intended target family, where the subfamily is tumor suppressor.
A total of 1060 chemcials from the ToxCast library were tested in eight-point concentration-response experiments. Cell culture and cytotoxicity assays were conducted at Thermo Fisher Scientific's Custom Services facility (Madison, WI). A single lot of human HepaRG cells (Thermo Fisher Scientific, Frederick, MD) was used for the cell culture experiments. 96-well format collagen type I coated plates of human HepaRG cells were prepared using established methods. Briefly, cryopreserved HepaRG cells were thawed, plated at a density of approximately 100,000 cells/well in HepaRG Thaw, Plate, and General Purpose media (HPRG770, Thermo Fisher Scientific), and incubated for 48 hours. 0.5% DMSO was selected as vehicle control to balance the requisite need of DMSO in HepaRG cultures to maintain differentiation (for example, baseline metabolism, proportions of hepatocytes vs. cholangiocytes), while enabling further hepatic receptor pathway activation (for example, PXR and CAR) in response to chemical exposure. 48 hours after plating, the culture medium was replaced with HepaRG Serum-Free Incudtion Media. Cells were exposed to each test chemical in duplicate and maintained in CO2 incubators for another 48 hours. Chemical plates were thawed to room temperature and 200x concentrations of treatment groups were prepared. 8-point conentration-reponse curves were made with the highest exposure at 100 uM, followed by half-log dilutions, all in 0.5% DMSO. Each test plate contained variouse controls, induction positive controls (1mM phenobarbital), cytotoxicity positive controls ([…] aflatoxin B1), vehicle controls (0.5% DMSO), and total lysis controls (0.5% DMSO). Cell morphology images were taken using an Essen IncuCyte FLR automated microscope, with six 96-well plates imaged in about 24 minutes. Images were captured and exported and JPEG files. Spent culture media was transfered to black-well plates for the LDH assay, and remaining media was sorted at -80 C for later use. Cells were treated with RLT buffer and frozen until shipped for gene expression analysis. Total RNA was isolated from the cell suspension in 75 uL of Buffer RLT (Qiagen, Germantown, MD 20874) by Quintiles/Expression Analysis (Durham, NC) using a custom isolation procedure. Total RNA from each plate well was transferred to a preamplification plate. Fluidigm's 96.96 Dynamic ArrayTM (Fluidigm, Amsterdam, the Netherlands) technology was used for gene expression analyses by quantitative reverse transcription polymerase chain reaction (qRT-PCR, performed by Quintiles/Expression Analysis, Durham, NC)89. Standard TaqManTM Assays (Applied Biosystems/ThermoFisher Scientific, Foster City, CA) were used to assess the expression of 93 genes selected based on their selectivity and sensitivity to important hepatic receptors known to be modulated by environmental chemicals; importance in human hepatocyte functionality; and hepatotoxicity. […]
As for `ClC1(Cl)C2(Cl)C3(Cl)C4(Cl)C(Cl)(Cl)C5(Cl)C3(Cl)C1(Cl)C5(Cl)C24Cl` (stereo unspecified), the outcome was inactive. The same measure, in the same setting: the result for `CC(C)(C)CC(C)(C)c1ccc(O)cc1` reads “inactive”; that for `CC12CC1(C)C(=O)N(c1cc(Cl)cc(Cl)c1)C2=O` (stereo unspecified), “inactive”. The AC50 is the concentration at which the activity in the assay is half-maximal. On to `O=[N+]([O-])c1ccc(O)c([N+](=O)[O-])c1`, for which the concentration at half-maximal activity (AC50) was 13.2 µM (active).

Turning to `O=C1C2(Cl)C3(Cl)C4(Cl)C(Cl)(Cl)C5(Cl)C3(Cl)C1(Cl)C5(Cl)C24Cl` (stereo unspecified), the AC50 is 22.6 µM (active). Turning to `CN(C)N=O`, the result was inactive. The same measure, in the same setting: the result for `CC(C)(OO)c1ccccc1` reads “inactive”.

As to `O=c1[nH]c(=O)[nH]c(=O)[nH]1`, the result was inactive. As to `ClCC(Cl)CCl`, the result was inactive.

For `CCOP(=S)(OCC)SCSP(=S)(OCC)OCC`, the concentration at half-maximal activity (AC50) is 0.217 µM (active). Regarding `Oc1cccc2cccnc12`, the compound was classed as inactive.

For the compound `NC(=O)O`, the outcome was inactive. For `CCC(=O)C(CC(C)N(C)C)(c1ccccc1)c1ccccc1` (stereo unspecified), the call was inactive. As to `CCC(C)(C)c1ccc(O)c(C(C)(C)CC)c1`, the compound was classed as inactive. The same measure, in the same setting: in the case of `Cc1ccccc1N` it was “inactive”; in that of `O=C(O)C(F)(F)C(F)(F)C(F)(F)C(F)(F)C(F)(F)C(F)(F)F`, “inactive”; in that of `COc1cc(-c2ccc(N)c(OC)c2)ccc1N`, “inactive”. On to `C=C(C)C(=O)[O][Sn]([CH2]CCC)([CH2]CCC)[CH2]CCC`, for which the outcome was inactive. For the compound `CCN1CCC2(CC1)COc1cc3c(cc12)N(C(=O)c1ccc(-c2ccc(-c4nnc(C)o4)cc2C)cc1)CC3`, the half-maximal activity concentration (AC50) was 46.8 µM (active).

As to `CC(C)(c1ccccc1)c1ccc(O)c(C(C)(C)c2ccccc2)c1`, the result was inactive. For the compound `CCOP(=S)(OCC)Oc1nc(Cl)c(Cl)cc1Cl`, the call was inactive. With `Cn1sc(Cl)cc1=O`, the compound was called inactive. For `O=C(Nc1ccc2[nH]ccc2c1)c1cc2cc(F)ccc2n1Cc1cccc(F)c1`, the AC50 is 12.4 µM (active).

Turning to `C=CC(=O)OCCCCCC(C)C`, the call was inactive.

As to `CC(C)(C)c1cc(O)ccc1O`, the result was inactive. Same read-out and setting: in the case of `O=C(O)C(F)(F)C(F)(F)C(F)(F)C(F)(F)C(F)(F)C(F)(F)C(F)(F)C(F)(F)C(F)(F)C(F)(F)F` it was “inactive”; in that of `C[C@]12CCC(=O)C[C@@H]1CC[C@@H]1[C@@H]2CC[C@]2(C)[C@@H](O)CC[C@@H]12`, “inactive”. For `CC(=O)[O][Hg][c]1ccccc1`, the half-maximal activity concentration (AC50) was 0.193 µM (active). As for `CCCCCCCCc1ccc(O)cc1`, the concentration at half-maximal activity (AC50) was 0.418 µM (active).

On to `C[C@@H]1C[C@@H]([C@H](O)CC2CC(=O)NC(=O)C2)C(=O)[C@@H](C)C1`, for which the AC50 is 12 µM (active). On to `O=C(O)C(Cl)(Cl)Cl`, for which the outcome was inactive.
